Measured values taken from PubChem BioAssay (NCI).
Values joined by “and” are separate entries in the source; they are usually repeats but may differ in a detail not shown here. Identical values can stand only once. Compounds without any hit were thinned out: in the full panel of roughly 83,000, 20% have a hit.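 Each cell line was grown in a 96-well plate and treated with one concentration of compound for 48 hours. Values below 10 were considered active.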 Active and inactive are the calls of the source.

tested on: MDA-MB-468 breast; assay: NCI-60 one-dose screen, 48 h (100 = growth as untreated, 0 = no growth, -100 = all killed); settings: 10 µM unless noted

| SMILES | growth |
| --- | --- |
| Fc1cc(Nc2ccc3c(OCCCN4CCOCC4)cccc3n2)ccc1Cl | 28.5% (inactive) |
| COC1OCC(OS(=O)(=O)c2ccc(C)cc2)C(OC(=O)c2ccccc2)C1OC(=O)c1ccccc1 (stereo not given) | 13% (inactive) |
| Cc1ccc(-c2csc(NC(=O)N3CCN(c4cc5c(cc4F)c(=O)c(C(=O)O)cn5C4CC4)CC3)n2)cc1 | -5.11% (active) |
| COc1ccc(Nc2ncc(Br)c(NCCCNC(=O)C3CCCC3)n2)cc1 | 54.5% (inactive) |
| O=c1[nH]c(-c2ccc(Cl)cc2)nc2sc3c(c12)CCCC3 | 82.2% (inactive) |
| O=C(COC(=O)[C@H](C[Se][Se]C[C@H](NC(=O)c1ccc(Br)cc1F)C(=O)OCC(=O)c1ccc(F)cc1)NC(=O)c1ccc(Br)cc1F)c1ccc(F)cc1 | -79.5% (active) |
| COc1cc2c(c(OC)c1OC)C(=O)/C(=C/c1cc(C)c(O)c(C)c1)S2 | 5.19% (active) |
| COc1ccc(-c2nc(SCCC(C)C)nc(N/N=C(/C)c3ccc(C)cc3)c2C#N)cc1 | 105% (inactive) |
| CN(C)CC1(C)Cc2ccsc2C1O (stereo not given) | 104% (inactive) and 109% (inactive) |
| COC(=O)[C@H]1CCCN1C(=O)C1CCCN1C(=O)[C@@H](Cc1ccccc1)NC(=S)Nc1cc(C(F)(F)F)cc(C(F)(F)F)c1 (stereo not given in full) | 100% (inactive) and 58.2% (inactive) |
| O=C1c2c(c3c4ccccc4[nH]c3c3ccc4ccccc4c23)C(=O)N1CCN1CCNCC1 | 76.5% (inactive) |
| C=CC[n+]1c(/C=C/C=C2\N(C)c3ccccc3C2(C)C)sc2ccc(OC)cc21 | -5.71% (active) |
| COc1cccc(/C=C2\SC(=Nc3ccc(NC(C)=O)cc3)NC2=O)c1OC | 109% (inactive) |
| CCCCC1COc2cccc3c2N1C=C/C3=C\C(=O)N(C)c1cccc(Cl)c1 (stereo not given) | 84.4% (inactive) |
| CCOC(C)=N | 117% (inactive) |
| C/C(=N\NC(=S)N1CCCCC1)c1ccccn1 | -27.4% (active) |
| CC(C)Nc1ccc(Nc2ccc(NC(C)C)cc2)cc1 | -7.07% (active) |
| CCN(CC)c1ccc(/C=C2\SC(=O)C(Nc3nnc(-c4cccnc4SCc4ccccc4)o3)C2=O)cc1 (stereo not given) | 2.42% (active) |
| O=C1CC(c2ccc(O)c(O)c2)Oc2cc(O)c([C@@H]3O[C@H](CO)[C@@H](O)[C@H](O)[C@H]3O)c(O)c21 (stereo not given in full) | 106% (inactive) |
| CCC(C)(c1cc(C(C)(C)C)c(O)c(C(C)(C)C)c1)c1cc(C(C)(C)C)c(O)c(C(C)(C)C)c1 | 112% (inactive) |

| SMILES | growth |
| --- | --- |
| Cc1ccc(NC(=O)c2[nH]c(SCCN(C)C)nc2-c2ccc(F)cc2)cc1Nc1ccc2ncn(C)c(=O)c2c1 | 92.1% (inactive) |
| O=C(OCC(O)C1OC(c2ccccc2)OC(COC(=O)c2ccccc2)C1O)c1ccccc1 (stereo not given) | 100% (inactive) |
| CC(C)(C)c1cc(-c2nc3ccc(N4CCN(S(C)(=O)=O)CC4)cc3[nH]2)cc(C(C)(C)C)c1O | 96.1% (inactive) |
| N#Cc1c(-c2cccc(F)c2)cc(-c2ccc(Br)s2)[nH]c1=O | 82.1% (inactive) |
| Cc1ccc(C(=O)c2ccc(CC(=O)N/N=C/c3ccccc3O)n2C)cc1 | 81.1% (inactive) |
| O=Cc1c(OCc2cnnn2CC(=O)Nc2ccc(Cl)cc2)ccc2ccccc12 | 104% (inactive) |
| CCN(CC)CCSc1c2ccc(Cl)cc2nc2ccc(OC)cc12 | -17.5% (active) |
| C#CCn1cc(C=C2C(=O)NC(=O)NC2=O)c2cc(Cl)ccc21 | 41.9% (inactive) |
| CC(C)(C)Nc1nc2c(OCCc3ccccc3)cccn2c1-c1cccc(Oc2ccccc2)c1 | -12.7% (active) |
| Cn1nc(C(F)(F)F)cc1-c1cc(Cl)c(OCc2ccc(Cl)cc2)c(-c2ccc(Cl)c(C(F)(F)F)c2)c1O | -16.1% (active) |
| N#Cc1cccc(-c2c(-c3ccc4ccccc4c3)oc3ccccc3c2=O)c1 | 3.16% (active) |
| CSc1ccc2c(c1)N(CCC1CCCCN1C)c1ccccc1S2 (stereo not given) | -10.2% (active) |
| COc1cc2c(cc1OC)-c1cc(OC)c(OC)cc1C(CN(C)C)C2 (stereo not given) | 66.4% [100 µM] (inactive) |
| COc1cc(/C=N/NC(=O)c2ccc(C)nc2)cc(OC)c1OC | 98.5% (inactive) |
| Oc1cc(/C=C/c2nc(N3CCOCC3)c3cc(Cl)c(Cl)cc3n2)cc(O)c1O | 85% (inactive) |
| CC(=O)c1cc(O)c2ccccc2c1O | 63.9% (inactive) |
| CN(C)c1ccc(-c2ccc(-c3ccc(C(=N)N)cc3)s2)cc1 | -69.7% (active) |
| CC(=O)N(O)CCCCCNC(=O)CCC(=O)N(O)CCCCCNC(=O)CCC(=O)N(O)CCCCCN(CCCCCCCCCC[P+](c1ccccc1)(c1ccccc1)c1ccccc1)CCCCCCCCCC[P+](c1ccccc1)(c1ccccc1)c1ccccc1 | -42.6% (active) |
| NCCNc1ccc([N+](=O)[O-])cc1 | 110% (inactive) |
| Nc1ncnc(Nc2ccccc2)n1 | 108% (inactive) |
